{"source": "PubChem BioAssay (NCATS)", "note": "Inconclusive results are not listed. A number with no mark means an inactive call. Calls of active or inactive are those of the source. Calls follow the shape of the dose curve; as a rule, active = well fitted cell-killing curve with a large enough effect; inconclusive = small, poorly fitted or top-dose-only effect, or effect the other way; inactive = no such curve, though single readings can be large or run the other way.", "data": [{"experiment": "qHTS assay to identify small molecule inhibitors of chordoma cells - UCH-1 (AID 1259355); also: nearly all actives have a fitted effect of over 55% in size; also: potency is read from the fitted curve at half-maximal effect; as to activity, negative = inhibition: % is scaled to controls: 0 for no effect and ±100 for the full control effect", "conditions": "UCH-1 chordoma viability, CellTiter-Glo, 48 h, combination; series mostly up to 46.1 µM; activity, negative = inhibition: at the top concentration", "summary_of_the_method": "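A 48hr growth-inhibition format: each drug tested at 15 concentrations together with added auranofin, camptothecin, doxorubicin, rubitecan and topotecan, with cell viability quantified as CellTiter-Glo luminescence.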", "values": [{"compound": "CC(Cc1ccccc1)NC=O", "note": "(configuration not stated)", "activity, negative = inhibition": "-0.408% [at 46.1 µM, with auranofin plus four topoisomerase inhibitors]"}, {"compound": "CCN(CC)C(=O)N[C@H]1C[C@@H]2c3cccc4[nH]cc(c34)C[C@H]2N(C)C1", "activity, negative = inhibition": "-10.1%"}, {"compound": "CCCC(C)C1(CC)C(=O)NC(=O)NC1=O", "note": "(configuration not stated)", "activity, negative = inhibition": "-9.34%"}, {"compound": "CC(C)(O)[C@@H]1[C@H]2OC(=O)[C@@H]1[C@]1(O)C[C@H]3O[C@]34C(=O)O[C@H]2[C@]14C", "activity, negative = inhibition": "1.8%"}, {"compound": "C[C@]12CC[C@H]3[C@@H](CCC4=C(Cl)C(=O)CC[C@@]43C)[C@@H]1CC[C@@H]2O", "activity, negative = inhibition": "-3.64%"}, {"compound": "CC(=O)OC1CN2CCC1CC2", "note": "(configuration not stated)", "activity, negative = inhibition": "-12.7% [at 46.1 µM, with auranofin plus four topoisomerase inhibitors]"}, {"compound": "[2H]C([2H])([2H])[C@H](N)Cc1ccccc1", "activity, negative = inhibition": "-15%"}, {"compound": "C[C@@H]([C@H](O)c1ccccc1)N(C)C", "activity, negative = inhibition": "-17.2%"}, {"compound": "CCCCCCCCCC(=O)O[C@H]1CC[C@H]2[C@@H]3CCC4=CC(=O)CC[C@]4(C)[C@H]3CC[C@]12C", "activity, negative = inhibition": "-46.4%"}, {"compound": "C[C@H]1CCC[C@H](O)CCCCCc2cc(O)cc(O)c2C(=O)O1", "activity, negative = inhibition": "-11%"}, {"compound": "N#CC1(N2CCCCC2)CCCCC1", "activity, negative = inhibition": "-28.5%"}, {"compound": "CCCCCc1cc(O)c2c(c1)OC(C)(C)[C@@H]1CCC(C)=C[C@@H]21", "activity, negative = inhibition": "-12%"}, {"compound": "Oc1cccc[c]1[Hg][Cl]", "Potency": "15.8 µM [with auranofin plus four topoisomerase inhibitors] (active)"}, {"compound": "CCC/C=C/C=C/C(=O)O[C@H]1/C(=C/C(=O)OC)C[C@H]2C[C@H]([C@@H](C)O)OC(=O)C[C@H](O)C[C@@H]3C[C@H](OC(C)=O)C(C)(C)[C@](O)(C[C@@H]4C/C(=C/C(=O)OC)C[C@H](/C=C/C(C)(C)[C@]1(O)O2)O4)O3", "activity, negative = inhibition": "-22.3% [at 46.1 µM, with auranofin plus four topoisomerase inhibitors]"}, {"compound": "F/C(COc1ccc2c(c1)[nH]c1ccccc12)=C1/CN2CCC1CC2", "activity, negative = inhibition": "-7.49% [at 46.1 µM, with auranofin plus four topoisomerase inhibitors]"}, {"compound": "CCCCCCCCOC(=O)c1ccccc1C(=O)OCCCCCCCC", "activity, negative = inhibition": "3.81%"}, {"compound": "ClC1=C(Cl)[C@]2(Cl)[C@@H]3[C@H]4C[C@H]([C@@H]5O[C@H]45)[C@@H]3[C@@]1(Cl)C2(Cl)Cl", "activity, negative = inhibition": "0.767% [at 46.1 µM, with auranofin plus four topoisomerase inhibitors]"}, {"compound": "CCNCC(O)c1cccc(O)c1", "note": "(configuration not stated)", "activity, negative = inhibition": "-47.9% [at 20.6 µM, with auranofin plus four topoisomerase inhibitors]"}, {"compound": "c1ccc2sc(SNC3CCCCC3)nc2c1", "activity, negative = inhibition": "-2.83%"}, {"compound": "Cc1ccccc1-n1c(C)nc2ccccc2c1=O", "activity, negative = inhibition": "-4.53%"}, {"compound": "CO[C@H]1[C@@H](O)C[C@H](O[C@H]2[C@@H](O)C[C@H](O[C@H]3[C@@H](O)C[C@H](O[C@H]4CC[C@@]5(C)[C@H](CC[C@@H]6[C@@H]5C[C@@H](O)[C@]5(C)[C@@H](C7=CC(=O)OC7)CC[C@]65O)C4)O[C@@H]3C)O[C@@H]2C)O[C@@H]1C", "Potency": "0.355 µM [with auranofin plus four topoisomerase inhibitors] (active)"}, {"compound": "CCCC(C)(COC(N)=O)COC(=O)NC1CC1", "note": "(configuration not stated)", "activity, negative = inhibition": "-3.06%"}, {"compound": "CN(C)CCCCCCN(C)C", "note": "(tested in a mixture with another compound)", "activity, negative = inhibition": "-1.37%"}, {"compound": "NCC[C@H](O)C(=O)N[C@@H]1C[C@H](N)[C@@H](O[C@H]2O[C@H](CN)[C@@H](O)[C@H](O)[C@H]2N)[C@H](O[C@@H]2O[C@H](CO)[C@@H](O)[C@H]2O)[C@H]1O", "activity, negative = inhibition": "-3.46% [at 20.6 µM, with auranofin plus four topoisomerase inhibitors]"}, {"compound": "O=c1ccc2cc(O[C@@H]3O[C@H](CO)[C@@H](O)[C@H](O)[C@H]3O)c(O)cc2o1", "activity, negative = inhibition": "-5.56% [at 20.6 µM, with auranofin plus four topoisomerase inhibitors]"}, {"compound": "O=C1C[C@@H]2OCC=C3CN4CC[C@]56c7ccccc7N1[C@H]5[C@H]2[C@H]3C[C@H]46", "activity, negative = inhibition": "-9.45%"}, {"compound": "C[C@]12CC[C@H]3[C@@H](CC[C@@]45O[C@@H]4C(O)=C(C#N)C[C@]35C)[C@@H]1CC[C@@H]2O", "activity, negative = inhibition": "-4.22%"}, {"compound": "ClCC1CO1", "note": "(configuration not stated)", "activity, negative = inhibition": "1.61% [at 46.1 µM, with auranofin plus four topoisomerase inhibitors]"}, {"compound": "O=C1OC2(c3cc(Br)c(O)cc3Oc3c2cc(Br)c(O)[c]3[Hg])c2ccccc21", "note": "(configuration not stated)", "activity, negative = inhibition": "-34.9% [at 20.6 µM, with auranofin plus four topoisomerase inhibitors]"}, {"compound": "CC(=O)[C@H]1CC[C@H]2[C@@H]3CC[C@@H]4C[C@H](O)CC[C@]4(C)[C@H]3CC[C@]12C", "activity, negative = inhibition": "-7.54%"}, {"compound": "C[C@H]1CC[C@]2(NC1)O[C@H]1C[C@H]3[C@@H]4CC[C@H]5C[C@@H](O)CC[C@]5(C)[C@H]4CC[C@]3(C)[C@H]1[C@@H]2C", "activity, negative = inhibition": "-9.99% [at 46.1 µM, with auranofin plus four topoisomerase inhibitors]"}, {"compound": "O=c1[nH]cc(N(CCCl)CCCl)c(=O)[nH]1", "activity, negative = inhibition": "-10.7%"}, {"compound": "O=[N+]([O-])c1cc(I)c(O)c(I)c1", "activity, negative = inhibition": "1.14%"}, {"compound": "CCC(N)Cc1c[nH]c2ccccc12", "note": "(configuration not stated)", "activity, negative = inhibition": "-10.4%"}, {"compound": "Cc1cccc(C(C)c2cnc[nH]2)c1C", "note": "(configuration not stated)", "activity, negative = inhibition": "-4.3%"}, {"compound": "CCC(C)(S(=O)(=O)CC)S(=O)(=O)CC", "activity, negative = inhibition": "-1.08%"}, {"compound": "COC1=CC=C2[C@H]3Cc4ccc(OC)c5c4[C@@]2(CCN3C)[C@H]1O5", "activity, negative = inhibition": "-16.7% [at 20.6 µM]"}]}]}
